In PubChem BioAssay AID652176 (Sanford-Burnham Center for Chemical Genomics, 2013):
The whole screen tested about 2,400 compounds, of which about 25 (1%) were called active. Only a sample is shown. A number with no mark means an inactive call.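 The calls were made as follows: active = replicate-average signal at least 3 plate SD below neutral wells, shown as high inhibition, flagging enzyme-inhibiting false positives; inactive = the rest.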

Each compound was assayed on Beta-galactosidase (Escherichia coli), counter-screen for EBI2 antagonists (assay: E. coli beta-galactosidase enzyme inhibition, confirmation, counter-screen for EBI2 antagonist project, biochemical, luminescence, single concentration (AID 652176;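 also: 0% = DMSO wells with enzyme and 100% = wells lacking enzyme; higher means stronger loss of beta-gal luminescence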)). Conditions: purified beta-galactosidase, luminescent Galacton Star, 15 min; at 5 µM; hits give high values.
For `Cc1ccc2oc(=O)c3cnn(CC(=O)N4CCCCCC4)c3c2c1`, the inhibition was 6.6%.
With `Cc1ccc(OCC(=O)N2CCN(S(=O)(=O)c3ccc(Cl)s3)CC2)cc1C` the inhibition was 0.1%.
With `COc1ccc(-c2cn(-c3ccc(OC)cc3)c(=S)[nH]2)cc1` the inhibition was 3.97%.
Work on `COc1ccc(OCC(=O)N2CCN(C(=O)COc3ccccc3)CC2)cc1` yielded an inhibition of -7.53%.
`O=C(Nc1ncc2c(n1)CC(c1ccco1)CC2=O)c1ccc(Cl)cc1` (configuration not stated) gave an inhibition of 8.95%.
`COc1ccc(OC)c(C(=O)c2coc3ccc(O)c(CN4CCOCC4)c23)c1` showed an inhibition of 3.81%.
In the case of `O=C(NCCNc1ccc([N+](=O)[O-])cc1)c1cccc2c(Br)cccc12`, the inhibition is reported as 3.17%.
`O=C(NCc1ccc(Cl)cc1)c1cc(=O)nc2sc(-c3ccccc3)nn12` gave an inhibition of 2.99%.
`N#CC(=C1CCCC1)c1nc(-c2ccc(Cl)cc2)cs1` gave an inhibition of -15.6%.
Compound `CCN1CCN(C(=O)CSc2ccc(C)cc2)CC1` has an inhibition of -12.6%.
For `Cc1ccc(OCC(=O)N2CCN(C(=O)c3cccnc3)CC2)cc1`, the inhibition was -9.4%.
For `CC1CCc2sc3nc(N4CCN(CCO)CC4)n4ncnc4c3c2C1` (configuration not stated), the inhibition was -1.4%.
`O=C(COc1ccc2ccccc2c1)N1CCN(C(=O)c2cccs2)CC1` was tested, and the inhibition was 6.4%.
In the case of `CCCC1CCC(=NNC(=S)NCCc2ccccc2)CC1` (configuration not stated), the inhibition is reported as -11.9%.
`COc1ccc(OCC(=O)N2CCN(C(=O)c3cccs3)CC2)cc1` was tested, and the inhibition was 8.51%.
In the case of `O=C(COc1ccc(Cl)cc1)N1CCN(S(=O)(=O)c2ccc(Cl)cc2)CC1`, the inhibition is reported as 6%.
Work on `O=c1[nH]c(CN2CCN(S(=O)(=O)c3ccc4c(c3)OCCO4)CC2)nc2sc3c(c12)CCCC3` yielded an inhibition of 5.78%.
Work on `CCOC(=O)N1CCN(C(=O)COc2ccc(Cl)cc2C)CC1` yielded an inhibition of 11%.
In the case of `O=C(/C=C/c1cccc(C(F)(F)F)c1)N1CCN(c2ccccn2)CC1`, the inhibition is reported as -8.93%.
For `Cc1cccc(N=C2NC(=O)/C(=C/c3cn(C)c4ccccc34)S2)c1`, the inhibition was 8.09%.
`CC(=O)c1nn(-c2ccc(C)cc2)cc1C(=O)c1cccc(Br)c1` gave an inhibition of -0.17%.
For `O=C(NNC(=O)c1ccc2ccccc2c1)c1ccc(Cl)cc1`, the inhibition was 7.62%.
`Cc1cc(C)c2c(=O)n3c(nc2c1)C(CC(C)C)NC(=O)c1cc2ccccc2cc1-3` (configuration not stated) showed an inhibition of 7.36%.
`COc1ccccc1N1CCN(C(=O)c2cc(=O)c3cc(C)ccc3o2)CC1` showed an inhibition of 2.71%.
`CCOc1ccc(C(C)=O)cc1COC(=O)c1cnc(Cl)c(Cl)c1` gave an inhibition of -6.96%.
For `Cc1ccc(OCCNC(=O)CCNS(=O)(=O)c2ccc(Br)cc2)cc1`, the inhibition was -13%.
`Cc1ccc(SCC(=O)N2CCN(c3ccc(F)cc3)CC2)cc1` gave an inhibition of 1.65%.
`CCC(C)(C)NC(=O)c1cc([N+](=O)[O-])ccc1N1CCCCC1` showed an inhibition of -7.53%.
`O=C(CCc1ccccc1)NNC(=O)COc1ccc(Cl)cc1` showed an inhibition of 4.21%.
Work on `Cc1ccc(S(=O)(=O)NCCNC(C)c2ccc(Br)cc2)cc1` (configuration not stated) yielded an inhibition of 4.8%.
`Cc1cccc(NC(=O)CN2CCN(C(=O)C3CCN(C(=O)/C=C/c4ccccc4)CC3)CC2)c1C` gave an inhibition of -13.5%.
Work on `CC(C)Cc1ccc(-c2cc3nc(NCc4cccc(Cl)c4)ccn3n2)cc1` yielded an inhibition of -21.1%.
With `Cc1ccc(O/C=C2\OC(=O)c3ccccc32)cc1` the inhibition was -6.52%.
For `COc1ccc(-n2c(Cc3cccn3C)nnc2SCC(=O)Nc2cc(C)cc(C)c2)cc1`, the inhibition was 5.9%.
Compound `COc1ccccc1N1CCN(C(=O)c2cc(-c3ccc(Br)cc3)on2)CC1` has an inhibition of 9.03%.
With `COc1ccc([C@H]2CC(=O)C=C(/C=C/c3ccc(Cl)cc3)C2)cc1` the inhibition was -9.12%.
Work on `O=C(/C=C/c1ccc(Cl)cc1)N1CCN(c2ccccc2[N+](=O)[O-])CC1` yielded an inhibition of 3.83%.
Compound `O=C(c1cc2cc(F)ccc2[nH]1)N1CCN(c2ccc(F)cc2)CC1` has an inhibition of 1.06%.
`O=C(NCc1ccc(Cl)cc1)C1CCN(S(=O)(=O)c2cccs2)CC1` showed an inhibition of 1.5%.
In the case of `Cc1ccc(CSCCNC(=O)CN(c2ccc(F)cc2)S(C)(=O)=O)cc1`, the inhibition is reported as 3.75%.
Compound `Cc1ccc(-n2ncc3c(=O)n(-c4ccc(C)c(C)c4)c(-c4ccco4)nc32)cc1` has an inhibition of -11.1%.
`Fc1ccc(N2CCN(Cc3cnc(Oc4ccc(Br)cc4)s3)CC2)cc1` showed an inhibition of 3.88%.
`CC(C)Cn1c(N2CCN(C(=O)/C=C/c3ccccc3)CC2)nc2ccccc21` gave an inhibition of -6.12%.
For `COc1ccc([C@H]2CC(=O)C=C(c3ccc(C)cc3)C2)cc1`, the inhibition was 5.89%.
`O=C(/C=C/c1cccc([N+](=O)[O-])c1)N1CCN(Cc2ccccc2)CC1` was tested, and the inhibition was -5.48%.
Work on `c1ccc(C(c2ccccc2)N2CCN(Cc3nnnn3C3CCCCC3)CC2)cc1` yielded an inhibition of 9.44%.
With `O=C(Nc1ccc(S(=O)(=O)N2CCCCC2)cc1)C1CC(=O)N(c2ccc(F)cc2)C1` (configuration not stated) the inhibition was 10.2%.
Work on `COc1ccc(/C=N/N=C/c2c[nH]c(=O)c(C#N)c2Nc2ccccc2)cc1` yielded an inhibition of -8.65%.
With `CCOC(=O)N1CCN(C(=O)COc2ccc(Br)cc2)CC1` the inhibition was 2.79%.
Work on `COc1ccccc1CCNC(=O)C1CCN(C(=O)/C=C/c2ccccc2)CC1` yielded an inhibition of 6.37%.
`Cc1cc(Cl)c2oc(C(=O)N3CCC(O)(c4ccccc4)CC3)c(C)c2c1` showed an inhibition of -14%.
With `COc1ccc2cc(C3=CC(=O)C[C@H](c4ccc5c(c4)OCO5)C3)ccc2c1` the inhibition was -16.2%.
For `CCOC(=O)C1CCN(C(=O)COc2cc(C)c(Br)c(C)c2)CC1`, the inhibition was 2.96%.
Work on `COc1ccc(-c2nc(N)ncc2-c2ccc(Cl)cc2)c(O)c1` yielded an inhibition of 5.17%.
`COc1ccc(-c2cc(C3CCN(c4ncccc4[N+](=O)[O-])CC3)[nH]n2)cc1` was tested, and the inhibition was 12%.
In the case of `CCOc1ccc(CN(Cc2ccco2)S(=O)(=O)c2ccc(-n3cnnn3)c(OC)c2)cc1`, the inhibition is reported as 4.57%.
In the case of `COc1ccc(C(=O)/C=C/c2ccc(OC3CSC3)cc2)cc1`, the inhibition is reported as 4.77%.
`O=C(CC(c1ccccc1)c1ccccc1)NCC(O)c1ccc([N+](=O)[O-])cc1` (configuration not stated) gave an inhibition of -11%.
With `CCN(CC(=O)NCc1cccs1)C(=O)/C=C/c1ccc(C)cc1` the inhibition was 1.05%.
With `COc1ccc(/C=C/C(=O)c2ccc(OC)cc2O)cc1` the inhibition was -7.89%.
With `CCC1Nc2ncnc(N3CCN(c4ccccc4)CC3)c2N(Cc2ccc(Cl)cc2)C1=O` (configuration not stated) the inhibition was 69% (active).
In the case of `COc1ccc(C(c2nnnn2C2CCCC2)N2CCN(C/C=C/c3ccccc3)CC2)cc1` (configuration not stated), the inhibition is reported as -12.2%.
For `COc1cccc(NC(=O)Cn2c3ccccc3c3nc4n(c(=O)c32)CCS4)c1`, the inhibition was -5.55%.
Work on `Cc1cc(C)cc(Oc2nc3c(C)cccn3c(=O)c2/C=C(\C#N)C(=O)NC2CCS(=O)(=O)C2)c1` (configuration not stated) yielded an inhibition of -6.32%.
`O=C(CSc1ccccc1)Nc1cc(Cl)ccc1Oc1ccccc1` gave an inhibition of -9.14%.
For `CCOC(=O)N1CCN(C(=O)CSc2ccc(Cl)cc2)CC1`, the inhibition was 5.7%.
`Cc1cc(OCCOc2cccc3cccnc23)c(C)cc1Cl` was tested, and the inhibition was 4.27%.
`Cc1ccc2oc(=O)c3cnn(CC(=O)N(Cc4ccco4)C4CCCCC4)c3c2c1` gave an inhibition of -17.5%.
`FC(F)(F)Oc1ccccc1C(c1nnnn1C1CCCCC1)N1CCN(C/C=C/c2ccccc2)CC1` (configuration not stated) was tested, and the inhibition was 3.49%.
`Cc1cc(OCC(=O)N2CCN(c3ncccn3)CC2)ccc1Cl` gave an inhibition of 2.13%.
`CC1(Cc2ccccc2C#N)C(=O)Nc2ccc(-c3ccc4[nH]ccc4c3)cc21` (configuration not stated) showed an inhibition of -12.8%.
Work on `COc1ccc(C(C(=O)NC2CCCCC2)N(C(=O)c2snc(C(N)=O)c2N)c2ccccc2OC)cc1` (configuration not stated) yielded an inhibition of 1.73%.
`Cc1ccc(-c2nn(-c3ccccc3)cc2/C=C/C(=O)Nc2cccc(S(N)(=O)=O)c2)cc1` gave an inhibition of 7.52%.
With `CN1CCc2ccccc2C1Cc1ccccc1NC(=O)c1sc2ccccc2c1Cl` (configuration not stated) the inhibition was -9.49%.
With `COc1cccc(-c2cc(C(=O)N3CCN(c4ccccc4OC)CC3)no2)c1` the inhibition was 5.78%.
`O=C(c1cc(=O)c2ccccc2o1)N1CCN(c2ccccc2)CC1` was tested, and the inhibition was 2.55%.
Compound `CCCCN=C1C([N+](=O)[O-])=CC=C2C1=NC1(CCCCC1)N2O` has an inhibition of -14.2%.
`COc1ccc(-c2cc(NC=O)c3ncc(-c4cccc(C(=O)N(C)C)c4)n3c2)c(OC)c1` was tested, and the inhibition was -10.8%.
With `O=C(C(c1ccccc1)c1ccccc1)N1CCN(CC(O)COc2ccccc2)CC1` (configuration not stated) the inhibition was -10%.
In the case of `Cc1cccc(-n2c(O)c(C=Nc3ccccc3N)c(=O)[nH]c2=O)c1`, the inhibition is reported as 1.72%.
With `O=C(c1cc2ccccc2s1)N1CCN(c2ccccn2)CC1` the inhibition was -19.7%.
Compound `CC(=O)/C(=N\Nc1ccc(Cl)cc1Cl)Sc1cccc2cccnc12` has an inhibition of -5.07%.
`COc1cc(/C=C(\C#N)C(=O)Nc2ccc3ccccc3c2)c([N+](=O)[O-])cc1OC` was tested, and the inhibition was -8.92%.
`COc1ccc(Nc2cc(Sc3ccc(OC)cc3)ncn2)cc1` gave an inhibition of 8.03%.
Compound `CN(Cc1ccc(F)cc1)C(=O)COc1ccc2ccccc2c1` has an inhibition of 3.08%.
Work on `COc1ccc(CNC(=O)CN(c2ccc(OC)c(Cl)c2)S(=O)(=O)c2ccc(C)cc2)cc1` yielded an inhibition of -10.2%.
`O=C(CCNS(=O)(=O)c1ccccc1)NCCSc1ccc(Br)cc1` was tested, and the inhibition was -8.38%.
